Results filed as inconclusive are left out. Active and inactive are the calls of the source. The call rests on the fitted dose curve; in most records, active means well fitted inhibition curve with a large enough effect; inconclusive means small, poorly fitted or top-dose-only effect; inactive means flat fitted curve, though single readings scatter.
Experiments:
Assay in all cases: qHTS profiling for inhibitors of Plasmodium falciparum proliferation (AID 504749); further: nearly all actives have a fitted effect of over 60% in size
Conditions in all cases: P. falciparum in erythrocytes, SYBR Green DNA, 72 h; series mostly up to 28.7 µM
CP250 = system: CP250
Summary of the method: (§1)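 SYBR Green fluorescence of parasite DNA, read after lysis and overnight dark incubation, measured growth over 72 h in erythrocyte culture at 0.3% parasitemia and 2.5% hematocrit. Data normalised to DMSO and 0.29 uM artemisinin, with plate-drift correction.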

CP252 = system: CP252
Summary of the method: as §1

CP256 = system: CP256
Summary of the method: as §1

CP260 = system: CP260
Summary of the method: as §1

CP262 = system: CP262
Summary of the method: as §1

CP265 = system: CP265
Summary of the method: as §1

CP266 = system: CP266
Summary of the method: as §1

CP268 = system: CP268
Summary of the method: as §1

CP269 = system: CP269
Summary of the method: as §1

CP286 = system: CP286
Summary of the method: as §1

CP291 = system: CP291
Summary of the method: as §1

CP305 = system: CP305
Summary of the method: as §1

CP315 = system: CP315
Summary of the method: as §1

CP325 = system: CP325
Summary of the method: as §1

CP329 = system: CP329
Summary of the method: as §1

CP335 = system: CP335
Summary of the method: as §1

DFO2036 = system: DFO2036
Summary of the method: as §1

CP297 = system: CP297
Summary of the method: as §1

DIV17 = system: DIV17
Summary of the method: as §1

DIV14 = system: DIV14
Summary of the method: as §1

Measured: Potency

Cc1cc(C(=O)NCCc2ccc(S(=O)(=O)NC(=O)NN3CCCCCC3)cc2)no1
inactive: CP250 | CP252 | CP256 | CP260 | CP262 | CP265 | CP266 | CP268 | CP269 | CP286 | CP291 | CP305 | CP315 | CP325 | CP329 | CP335 | DFO2036

CCCCCCCCCCCCCCCCCC(=O)OC[C@@H](O)[C@H]1OC[C@H](O)[C@H]1O
inactive: CP250 | CP252 | CP256 | CP260 | CP262 | CP265 | CP266 | CP268 | CP269 | CP286 | CP291 | CP297 | CP305 | CP315 | CP325 | CP329 | CP335 | DFO2036 | DIV17

C[C@H]1O[C@@H](O[C@H]2[C@@H](O)C[C@H](O[C@H]3[C@@H](O)C[C@H](O[C@H]4CC[C@@]5(C)[C@H](CC[C@@H]6[C@@H]5C[C@@H](O)[C@]5(C)[C@@H](C7=CC(=O)OC7)CC[C@]65O)C4)O[C@@H]3C)O[C@@H]2C)C[C@H](O)[C@@H]1O
inactive: CP250 | CP252 | CP256 | CP260 | CP262 | CP265 | CP266 | CP268 | CP269 | CP286 | CP291 | CP297 | CP305 | CP315 | CP325 | CP329 | CP335 | DFO2036 | DIV17

CC1CC(OC(=O)C(O)c2ccccc2)CC(C)(C)C1 (centres undefined)
inactive: CP250 | CP252 | CP256 | CP260 | CP262 | CP265 | CP266 | CP268 | CP269 | CP286 | CP291 | CP297 | CP305 | CP315 | CP325 | CP329 | DFO2036 | DIV14 | DIV17

O=C(O)/C=C/C(=O)Nc1ccc(S(=O)(=O)Nc2nccs2)cc1
inactive: CP250 | CP252 | CP256 | CP260 | CP262 | CP265 | CP266 | CP268 | CP269 | CP286 | CP291 | CP305 | CP315 | CP325 | CP329 | CP335 | DFO2036 | DIV14 | DIV17

CCCCC/C=C\C/C=C\C/C=C\CCCCC(=O)O
inactive: CP250 | CP252 | CP256 | CP260 | CP262 | CP265 | CP266 | CP268 | CP269 | CP286 | CP291 | CP305 | CP315 | CP325 | CP329 | CP335 | DFO2036 | DIV14 | DIV17

CCOC(=O)[C@@H](N)CS
inactive: CP250 | CP252 | CP256 | CP260 | CP262 | CP265 | CP266 | CP268 | CP269 | CP286 | CP291 | CP297 | CP305 | CP315 | CP325 | CP329 | DFO2036 | DIV14 | DIV17

Cc1ccc(C(C)(C)c2ccc(C)cc2)cc1
inactive: CP250 | CP252 | CP256 | CP260 | CP262 | CP265 | CP266 | CP268 | CP269 | CP286 | CP291 | CP297 | CP305 | CP315 | CP325 | CP329 | CP335 | DFO2036 | DIV17

NC(=O)Oc1ccc(Cc2ccccc2)cc1
inactive: CP250 | CP252 | CP256 | CP260 | CP262 | CP265 | CP266 | CP268 | CP269 | CP286 | CP297 | CP305 | CP315 | CP325 | CP329 | CP335 | DFO2036 | DIV14 | DIV17

C=CC(=O)O
inactive: CP250 | CP252 | CP256 | CP260 | CP262 | CP265 | CP266 | CP268 | CP269 | CP286 | CP291 | CP297 | CP305 | CP315 | CP325 | CP329 | CP335 | DFO2036 | DIV17

O=C1CCC(=O)N1CO
inactive: CP250 | CP252 | CP256 | CP260 | CP262 | CP265 | CP266 | CP268 | CP269 | CP286 | CP291 | CP305 | CP315 | CP325 | CP329 | CP335 | DFO2036 | DIV14 | DIV17

NCC[C@H](O)C(=O)N[C@@H]1C[C@H](N)[C@@H](O[C@H]2O[C@H](CN)[C@@H](O)[C@H](O)[C@H]2O)[C@H](O)[C@H]1O[C@H]1O[C@H](CO)[C@@H](O)[C@H](N)[C@H]1O
inactive: CP250 | CP252 | CP256 | CP260 | CP262 | CP265 | CP266 | CP268 | CP269 | CP286 | CP291 | CP297 | CP305 | CP315 | CP325 | CP329 | DFO2036 | DIV14 | DIV17

FC(F)OC(Cl)C(F)(F)F (centres undefined)
inactive: CP250 | CP252 | CP256 | CP260 | CP262 | CP265 | CP266 | CP269 | CP286 | CP291 | CP297 | CP305 | CP315 | CP325 | CP329 | CP335 | DFO2036 | DIV14

— PubChem BioAssay (NCATS)
